# Sampled rows, rich in hits. Any-hit rate of the full collection: about 1.2%.
# GSH fluor: GSH bead compound fluorescence profile; AID 1776; 190,000 compounds, 0.25% hits; fluorescence (KMESF) at 10 µM; GSH beads flow cytometry, compound fluorescence 488/530 nm; stronger effect = higher value; in the data active means fluorescence above about 89;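 further: glutathione beads carrying GST-tagged Bcl family fusion proteins plus one bare bead set; values are compound well signal with DMSO vehicle wells as background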
# RGS4-Gao reg: modulates binding of RGS4 to human Galphao; Multiplexed bead flow cytometry; actives lie on both sides; 220,000 compounds, 0.33% hits; AID 1415; binding response (% of control), % at 10 µM; P09471; in the data active means binding response below about 49% or above about 150%; inactive means in between;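 further: fluorescent Galphao activated with aluminum fluoride binding bead-coupled RGS4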
# Target sequence (P09471 whole entry, looked up): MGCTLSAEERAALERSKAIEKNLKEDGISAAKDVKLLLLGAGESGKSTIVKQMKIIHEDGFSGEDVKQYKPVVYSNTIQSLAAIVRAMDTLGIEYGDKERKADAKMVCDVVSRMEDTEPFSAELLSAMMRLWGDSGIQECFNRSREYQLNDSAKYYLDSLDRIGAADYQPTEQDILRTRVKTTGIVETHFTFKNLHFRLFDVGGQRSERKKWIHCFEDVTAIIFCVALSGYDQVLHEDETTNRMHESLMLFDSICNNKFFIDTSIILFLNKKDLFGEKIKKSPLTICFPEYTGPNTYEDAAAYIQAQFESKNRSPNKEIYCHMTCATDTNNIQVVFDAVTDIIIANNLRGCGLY
# RGS8-Gao: modulates binding of RGS8 to human Galphao; multiplexed bead flow cytometry; actives lie on both sides; P09471; AID 1423; response (percent of control binding), % at 10 µM; 220,000 compounds, 0.34% hits; in the data active means response below about 60% or above about 140%; inactive means in between;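 further: Galphao activated as the GDP aluminium fluoride complex binding bead-coupled RGS8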
# Avidin bead fluor: avidin bead compound fluorescence profile; 220,000 compounds, 0.38% hits; fluorescence (KMESF) at 10 µM; AID 1775; Avidin beads, compound fluorescence 488/530 nm, flow cytometry; stronger effect = higher value; in the data active means fluorescence above about 47
# RGS16-Gao HTS: RGS16-Galphao interaction regulator (human); bead-based flow cytometry RGS16-Galphao binding, fluorescence; actives lie on both sides; binding response (% of control), % at 10 µM; 220,000 compounds, 0.38% hits; AID 1441; call rule not given here;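 further: Galphao activated by GDP with aluminum fluoride before binding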
# Target sequence (O15492 whole entry, looked up): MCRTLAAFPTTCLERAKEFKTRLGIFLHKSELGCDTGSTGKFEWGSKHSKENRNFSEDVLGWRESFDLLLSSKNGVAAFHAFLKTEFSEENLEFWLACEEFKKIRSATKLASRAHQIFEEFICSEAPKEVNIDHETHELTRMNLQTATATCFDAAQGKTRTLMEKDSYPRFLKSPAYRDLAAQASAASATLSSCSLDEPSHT
# Target sequence (P09471 whole entry, looked up): as the sequence (P09471 whole entry, looked up) above
# RGS7-Gao reg: regulators of human RGS7-Galphao interaction; Multiplexed bead flow cytometry, RGS7-Galphao binding; actives lie on both sides; binding response (% of control), % at 10 µM; 220,000 compounds, 0.35% hits; AID 1439; in the data active means binding response below about 49% or above about 150%; inconclusive means no clear call, values can overlap the other calls; inactive means in between;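 further: fluorescent Galphao held in activated GDP-AlF4 state binding bead-coupled RGS7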
# * = called active by the depositor; ? = inconclusive; . = not tested or not shown; [ ] = another dose, or the depositor's remark.
SMILES,GSH fluor,RGS4-Gao reg,RGS8-Gao,Avidin bead fluor,RGS16-Gao HTS,RGS7-Gao reg
CN1CCN(c2ccc(Cl)cc2NC(=O)c2nn(-c3ccccc3)c(=O)c3ccccc23)CC1,92*,104.2,102.5,12,103.9,95.0
COc1ccc(C2NC(=S)N3C(c4ccc(OC)cc4)NC(=S)N23)cc1 (configuration not stated),266*,112.0,102.8,8,106.9,110.1
CNC(=S)N1N=C(c2ccc(Br)cc2)CC1c1ccc(Br)cc1 (configuration not stated),23,97.5,97.2,48*,92.7,103.8
O=C(CN1C(=O)c2ccccc2S1(=O)=O)NCCC1=CCCCC1,117*,85.0,98.5,4,91.1,89.6
CCOc1ccc2nc(SCC(=O)c3ccccc3)sc2c1,263*,99.5,100.3,9,97.4,102.0
CN(C)c1nc(N2CCOCC2)nc(N(c2ccccc2)c2ccccc2)n1,266*,101.2,100.1,8,103.8,104.0
CCc1nc2ccccc2c(=O)n1NC(=O)c1c(O)c2ccccc2n(CC)c1=O,17,104.4,98.5,11,101.0,101.1
CC1CCc2nc(NC(=O)CN3CCN(c4ccccc4)CC3)sc2C1 (configuration not stated),11,104.0,104.0,17,105.2,103.2
O=[N+]([O-])c1ccc(/C=C/C2=NN(c3ccccc3)C(c3ccco3)C2)cc1 (configuration not stated),83,285.4*[activator],111.2,186*,222.8*[activator],246.4*[activator]
COc1ccc(N(CC(=O)NC2CCCCC2)C(=O)CCCC(=O)Nc2ccccn2)c(OC)c1,14,113.5,103.4,84*,103.0,131.7
COCCCNC(=O)CSC1=Nc2ccccc2C2=NC(c3ccccc3)C(=O)N12 (configuration not stated),12,101.3,102.9,69*,107.9,122.0
O=C(OCc1cncs1)c1ccccc1,14,102.7,99.0,11,100.7,95.8
COc1ccc(N2C(=O)C3CCCN3C2=O)cc1 (configuration not stated),17,103.6,103.2,65*,104.0,116.2
CC12CCC(C(=Nc3ccc(N=C4C(=O)C5(C)CCC4C5(C)C)cc3)C1=O)C2(C)C,.,111.8,99.7,57*,96.6,?
Cc1nc(CN(C)Cc2nc(Cc3ccccc3Cl)no2)cs1,50,101.2,105.7,10,112.7,102.5
COc1ccc(Cn2c(C)nnc2-c2cnn(C)c2N)cc1OC,13,98.9,99.6,9,96.7,100.8
c1ccc(Cn2c(CSc3nnnn3-c3ccccc3)nc3ccccc32)cc1,237*,84.5,97.2,3,25.7,97.1
COc1cc2[nH]c(=O)n(CCC(=O)NC3CCCC3)c(=O)c2cc1OC,23,106.7,102.5,68*,102.7,119.9
Cc1nnc(-c2cnn(C)c2N)n1Cc1ccccc1F,270*,103.8,102.6,6,107.6,96.6
CC(C)Oc1cc(NC(=O)CS(=O)(=O)CC(=O)N(C)C)c(Cl)cc1Cl,10,98.3,96.2,3,99.4,98.2
N#Cc1c(-c2ccc(Cl)cc2)ccn2nc(C3CCCCC3)nc12,262*,105.2,102.9,7,101.0,104.7
CN(C)c1ccc(/C=C2\SC(=S)N(Nc3ncc(C(F)(F)F)cc3Cl)C2=O)cc1,45,118.5,104.3,56*,122.9,118.9
Cc1cc(N2CCOCC2)nc(NCc2ccccc2)n1,259*,122.3,132.3,5,231.2,119.7
Cc1ccc(C)n1-n1c(C)nc2scc(-c3ccccc3)c2c1=O,17,109.4,100.3,86*,106.3,138.6
O=C(NCc1ccc2c(c1)OCO2)c1ccc2c(c1)OCO2,.,104.7,99.6,23,105.2,?
SMILES,GSH fluor,RGS4-Gao reg,RGS8-Gao,Avidin bead fluor,RGS16-Gao HTS,RGS7-Gao reg
Cc1ccc2ccc(S(=O)(=O)n3nc(C)cc3C)cc2c1,27,108.0,103.1,54*,108.6,120.0
CN1CCN(C(=O)c2cnn3c(C(F)(F)F)cc(-c4cccs4)nc23)CC1,24,99.7,103.7,3,106.9,98.7
Nc1c(S(=O)(=O)c2cccs2)c2nc3ccccc3nc2n1/N=C/c1cccc(O)c1,5,114.4,104.4,57*,112.6,111.2
Cc1ccc(C(=O)NCC(=O)O)o1,18,106.0,104.3,10,104.3,105.0
CC(=O)Nc1ccc(N2C(=O)CSC2c2ccccc2[N+](=O)[O-])cc1 (configuration not stated),10,101.3,98.6,2,100.1,99.8
O=C(O)c1cc(-c2cccnc2)nn1-c1ccccn1,260*,99.0,99.0,7,106.0,99.8
c1ccc(-c2nccnc2-c2ccccc2)cc1,.,102.9,103.6,9,108.0,?
Cc1nn(CC#N)c(=O)n1-c1ccccc1,262*,99.2,98.2,7,97.0,98.0
COc1cccc(C(=O)Nc2c(C)n[nH]c2C)c1,17,117.4,104.6,55*,118.6,116.5
COc1cc(OC)c(OC)cc1/C=N/N(C)c1ccccc1,33,148.3,107.5,54*,147.6,133.9
O=C(O)Cc1csc(NC(=O)c2ccco2)n1,276*,101.3,98.3,7,96.0,103.4
Cc1nn(C(C)C(=O)O)c(=O)c2ccccc12 (configuration not stated),8,94.2,90.0,5,66.6,95.3
CCc1ccc[n+](-c2nc3ccccc3nc2C(=C=[N-])C#N)c1,.,94.3,95.8,7,88.1,?
CCOC(=O)Nc1cc(C)ccc1OC,27,101.8,94.2,51*,92.4,141.6
Cc1ccc(C)c(S(=O)(=O)Nc2ccccc2C(=O)Nc2cc(C)on2)c1,14,101.9,100.6,34,110.0,106.5
Fc1ccc(N/N=C/c2ccncc2)c(F)c1,14,104.3,117.2,4,141.5,105.6
CC(C)N1CCc2c(sc(NC(=O)c3nc4ccccc4s3)c2C(N)=O)C1,12,105.5,104.0,11,108.1,101.3
Cc1ccc(CNC(=O)C(=O)Nc2nccs2)cc1,18,92.0,96.7,9,95.7,96.8
CCOC(=O)c1c(NC(=O)Cn2cnc([N+](=O)[O-])n2)sc2c1CCCC2,11,97.7,99.2,9,90.6,103.0
Cn1c(=O)c2c(nc(NCCCO)n2CCc2ccccc2)n(C)c1=O,20,101.6,103.6,50*,104.7,104.9
CC(=O)Nc1ccc(C(=O)Nc2nc(-c3cccnc3)cs2)cc1,8,116.2,89.5,63*,90.3,?
O=C1CC(N2CCCc3ccccc32)C(=O)N1c1ccccc1Cl (configuration not stated),11,103.7,103.1,20,107.2,100.8
COc1cc(C#N)c(NC(=O)CN2CCC(C(N)=O)CC2)cc1OC,13,100.1,98.9,8,96.6,98.6

# Assay outcomes (PubChem BioAssay)
